Assay results as given in PubChem BioAssay AID1347426 (Functional Genomics Laboratory (NCATS/FGL), 2020).
The whole screen tested about 31,000 sequences, of which about 1,400 (4.5%) were called active. The entries come from a sample that favours actives as a whole. Unmarked numbers belong to inactive results.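 How the source made its calls: active means median seed-adjusted z-score above 1 or below -1; inactive means the rest.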

Test: Novel Modifiers of Survival Motor Neuron (SMN) Protein: Gene Identification via Genome-wide siRNA Screen
Conditions: HEK293T SMN2-luciferase reporter, siRNA knockdown, 72 h; actives lie on both sides
Excerpt: Spinal muscular atrophy (SMA) is the most common neuromuscular autosomal recessive disorder and one of the leading genetic causes of infant death. SMA results from mutations inducing loss of function or deletion in the survival of motor neuron-1 gene (SMN1), leading to deficiency of the survival motor neuron (SMN) protein. Although a second nearly identical gene, SMN2, is retained in humans, its expression primarily produces an aberrantly spliced isoform that is largely unstable and quickly degraded. We performed a genome-wide RNAi screen using a cell-based reporter assay to identify genes and pathways that modulate SMN protein stability. The screen identified over 200 genes that led to the greatest increase or decrease in luciferase expression.
Using HEK293T cells stably expressing a luciferase reporter that combines the promoter and splicing based cassettes in tandem with the major portion of the native SMN2 cDNA with luciferase, we performed a genome-wide RNAi screen to identify modulators of SMN protein levels. Luciferase is expressed when full-length SMN protein is generated with luminescence signal proportional to SMN protein levels. Our luciferase-based reporter assay was used to screen Ambion Silencer Select Human Druggable Genome siRNA library (10418 genes, 3 unique siRNAs per gene) using lipid-based reverse transfection.
Briefly, 1 pmol of each siRNA was spotted to a well of a 384-well plate (Corning, Corning, NY) and 20 microL of serum-free DMEM containing […] of Lipofectamine RNAiMax (Life Technologies, Carlsbad, CA) was then added to each well. Transfected cells were maintained at 37 degrees C in 5% CO2 for 72 hours, 20 microL of ONE-Glo Reagent (Promega) was added to wells for luciferase quantification. Raw luminescence reads were normalized to Ambion(R) Silencer(R) Negative Control #2 siRNA, then log10 transformed. A robust statistical measure of median absolute deviation (MAD) to standardize siRNA activities from each screen. Common Seed Analysis was used to help prioritize clean hits as opposed to those appearing to arise from seed based off-target effects. Candidate modulators were defined as the genes having a MAD score greater than 1.0 or less than -1.0.
Work on GCCUAUGACCUUCUACUUUTT against SLC31A1 yielded a median seed-adjusted z-score of 0. GAAUGGUGUGGAUCUCCUATT against ARPC5 gave a median seed-adjusted z-score of -0.479. For AGUUGUUGGAAUGACCUUATT against CLEC5A, the median seed-adjusted z-score was -1.07 (active). GGACUCACCAAAUAGAUCATT against ZNF818 gave a median seed-adjusted z-score of -0.223. For CCAUGAAUUCUUACUUUUATT against VAC14, the median seed-adjusted z-score was 0.0825. With GGCAGAACCUAUACCAGAATT against MED6 the median seed-adjusted z-score was -2.15 (active). GGUCAUUAUUGGUGAGCAATT against HARS2 showed a median seed-adjusted z-score of 0. Work on CAACCAUGUUCAGUAUAGATT against SPINK9 yielded a median seed-adjusted z-score of 0.392. CAGUCAAGCUUGGAGUUAATT against SYTL3 showed a median seed-adjusted z-score of 0.236. GGAUUUUGCCUUAGCGGUATT against OSBPL8 gave a median seed-adjusted z-score of 0.231. With GCAUUUACUCGCUCUUCAATT against KCNK12 the median seed-adjusted z-score was 1.04 (active). For CAGAGAACCCAUUACAUCATT against HADH, the median seed-adjusted z-score was 1.11 (active). Work on CCGUCGAAUUUGAAGGUGATT against SULF1 yielded a median seed-adjusted z-score of -0.128. Work on GCUUUGCAGUGAAUAUCGATT against SPINK5 yielded a median seed-adjusted z-score of 0.26. Sequence GUAACUGCAUUCAACUUGATT against OSMR has a median seed-adjusted z-score of 0.548. AAAAAUCGCUGGACAUGUATT against DNASE2B gave a median seed-adjusted z-score of 0.86. With ACUGACAUUUUUCAACUCATT against ALDH1L1 the median seed-adjusted z-score was 0.0289. For CCGGCAAGAUUAUCGAGUATT against HCFC1, the median seed-adjusted z-score was 1.47 (active). Work on GGUGUAAAAGUGAUUAUAATT against LCLAT1 yielded a median seed-adjusted z-score of 0. For CUCACAUAAUCAUAAUAGATT against ZNF41, the median seed-adjusted z-score was 0.342. With CCCAGACAAAUUACCUAUATT against CAD the median seed-adjusted z-score was 2.37 (active). In the case of CCACACUGGUGAUAGACCATT against ZNF384, the median seed-adjusted z-score is reported as -0.132. Sequence GAUUAGAUCUAAACAAUCUTT against TTRAP has a median seed-adjusted z-score of -0.33. GCAACUACUUCCGAUCUAATT against KIF17 showed a median seed-adjusted z-score of -0.151. For GCAUGACUAUGUCAAGAAATT against MCM3, the median seed-adjusted z-score was 0.339. GGGUUGAAGGUGAUCAUCATT against IMMP2L gave a median seed-adjusted z-score of 0.919. GCAGUAUCGAGCUUCCGAATT against ACAD10 gave a median seed-adjusted z-score of -0.269. In the case of CCACGAUGUGGGAUAAUAATT against GALNAC4S-6ST, the median seed-adjusted z-score is reported as 0.218. For CGACAGGGUAUCCAACUAATT against WASL, the median seed-adjusted z-score was 0.143. Sequence GCAAGGCUAUUAUAGAUCATT against CTNNA3 has a median seed-adjusted z-score of 0.249.
